KCNQ2 pot – potentiators of rat KCNQ2 potassium channel | Potassium voltage-gated channel subfamily KQT member 2 (Rattus norvegicus), O88943 | CHO-K1 KCNQ2, FluxOR thallium flux fluorescence; hits give high values | B-score at 10 µM | 0.54% of 310,000 active;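 active = fluorescence ratio B-score at least 3 SD of library B-scores, with initial fluorescence B-score within 3 of them, cut at about 5.3 in these data; same plate scores as AID 2156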;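 also: B-score of peak minus minimum over baseline fluorescence ratio after K+ and Tl+ stimulus; positive B-score means potentiation of KCNQ2 with more thallium influx and brighter signal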
KCNQ2 inh – rat KCNQ2 potassium channel inhibitors, primary screen, cell-based, CHO-K1, FluxOR thallium flux, B-score. Potassium voltage-gated channel subfamily KQT member 2 (Rattus norvegicus), O88943. 20 min; hits give low values. B-score at 10 µM. 1.1% of 310,000 active. AID 2156, 2009;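 active = fluorescence ratio B-score at most minus 3 library SDs, with starting brightness B-score within 2 library SDs, cut at about -5.5 in these data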
Kir21 confirm – mouse Kir2.1 channel blockers, retest, confirmation, cell-based, FluxOR thallium flux, duplicate | shares compounds with KCNQ2 pot | AID 2032, 2009 | Tl flux remaining, % of negative control (hits give low values), % at 10 µM | 41% of 2,300 active | Kir2.1-expressing cells, FluxOR thallium flux fluorescence; hits give low values;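 active = Primary-screen hit whose thallium flux fell at least 3 control SD below untreated wells in both duplicates, with normal baseline fluorescence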;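 also: 0% = blank wells without stimulus and 100% = stimulated no-compound controls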
HEK293 Tl flux – counter-screen for Kir2.1 inhibitors: effect in parental HEK293 cells | shares compounds with KCNQ2 pot | FluxOR thallium flux fluorescence; 0% = unstimulated blank wells | FluxOR signal as % of negative control (100 = no effect), % at 10 µM | 19% of 2,300 active | AID 2105;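 active = dye signal at least 3 control SD above or below untreated wells in both duplicates, raw fluorescence within 3, either direction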;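 also: percent is based on the flux ratio of peak minus minimum fluorescence over baseline F0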
CHO-K1 Tl ctr – nonspecific thallium flux increase in parental CHO-K1, confirmation, counter-screen for KCNQ2 potentiator project, cell-based, FluxOR thallium flux, duplicate. parental CHO-K1 cells, FluxOR thallium flux fluorescence; zero = vehicle mean+3SD, 100% = vehicle-minus-blank window. 43% of 1,200 active. shares compounds with KCNQ2 pot. activity increase over 3SD of controls, % at 10 µM;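 active = signal rise of at least 3 SD above the untreated control mean, in both duplicate wells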;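 also: counter screen of KCNQ2 potentiator hits so any rise reflects channel-independent effects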
KCNQ1 sel pot – human KCNQ1 channel potentiation off-target, confirmation, selectivity assay for KCNQ2 potentiator project, cell-based, CHO, FluxOR thallium flux; shares compounds with KCNQ2 pot; CHO KCNQ1 stable, FluxOR thallium flux fluorescence; beyond 3SD, as % of vehicle-control signal; activation over 3SD threshold, % at 10 µM; 28% of 1,200 active; AID 2283, 2010;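 active = fluorescence ratio rise of at least 3 SD of vehicle wells above their mean, in both replicate wells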;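 also: 0% = vehicle mean plus 3 SD and 100% = vehicle minus unstimulated blank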
Target sequence (P51787 whole entry, looked up): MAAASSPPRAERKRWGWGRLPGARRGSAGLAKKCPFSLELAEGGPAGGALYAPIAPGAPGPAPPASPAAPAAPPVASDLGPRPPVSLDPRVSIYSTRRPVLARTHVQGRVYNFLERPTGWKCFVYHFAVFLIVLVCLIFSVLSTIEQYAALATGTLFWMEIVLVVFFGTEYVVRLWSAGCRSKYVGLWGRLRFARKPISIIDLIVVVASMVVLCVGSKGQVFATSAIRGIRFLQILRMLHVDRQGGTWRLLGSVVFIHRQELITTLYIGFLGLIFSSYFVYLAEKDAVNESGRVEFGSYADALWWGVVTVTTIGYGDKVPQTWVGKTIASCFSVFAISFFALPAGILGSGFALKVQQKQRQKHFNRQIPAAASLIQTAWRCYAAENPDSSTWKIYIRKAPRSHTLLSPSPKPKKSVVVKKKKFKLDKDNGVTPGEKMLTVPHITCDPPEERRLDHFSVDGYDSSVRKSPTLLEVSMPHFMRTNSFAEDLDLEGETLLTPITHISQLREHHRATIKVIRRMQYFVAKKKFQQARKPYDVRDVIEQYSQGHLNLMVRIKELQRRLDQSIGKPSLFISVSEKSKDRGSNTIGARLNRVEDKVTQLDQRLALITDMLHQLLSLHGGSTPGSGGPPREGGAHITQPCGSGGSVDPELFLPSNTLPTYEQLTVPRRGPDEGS
KCNQ2 pot conf – rat KCNQ2 channel potentiators, confirmation, cell-based, CHO, FluxOR thallium flux, duplicate | CHO-KCNQ2 cells, FluxOR thallium flux fluorescence | AID 2287, 2010 | 68% of 1,200 active | potentiation, less the hit threshold, % at 10 µM | shares compounds with KCNQ2 pot;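 active = fluorescence ratio rising 3 SD or more over the vehicle control mean in both replicates, plus primary screen hit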;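 also: peak minus minimum thallium fluorescence divided by baseline after K/Tl stimulus; 0% = vehicle mean plus 3 SD and 100% = vehicle minus unstimulated blank difference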
Kir2-1 sel – mouse Kir2.1 channel activation off-target, confirmation, selectivity assay for KCNQ2 potentiator project, cell-based, HEK293, FluxOR thallium flux. activity over 3SD threshold, % at 10 µM. HEK293 Kir2.1, FluxOR thallium flux fluorescence. 2% of 1,200 active. shares compounds with KCNQ2 pot;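 active = fluorescence ratio rise of at least 3 SD above the vehicle-control mean, seen in both replicates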;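 also: 0% = vehicle mean plus 3 SD and 100% = vehicle minus no-stimulus blank window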
KCNQ2 W236L pot – potentiators of retigabine-insensitive KCNQ2 W236L, mechanism study for KCNQ2 potentiator project, cell-based, rat KCNQ2 W236L, CHO, automated patch clamp. shares compounds with KCNQ2 pot. automated patch clamp current. current increase over 3SD of negative controls (%), hits give high values, % at 25 µM. 10% of 940 active. AID 2558, 2010;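 active = current increase at least 3 SD of the untreated controls above them in both duplicate recordings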
Numbers without * were called inactive; i = inactive; x = not tested or not shown. In the library only some 1.6% were active in any assay of this set; here they are far more common.

SMILES	KCNQ2 pot	KCNQ2 inh	Kir21 confirm	HEK293 Tl flux	others
COc1cc(/C=C2/SC(=S)N(CC(=O)O)C2=O)ccc1OCC(=O)Nc1ccc(C)c(C)c1	x	i	i	i
CC(C)CN1C(=O)/C(=C/c2ccco2)NC1=S	1.55	i	x	x
NS(=O)(=O)c1ccc(CCNCc2cc(Br)ccc2OCc2ccccc2F)cc1	x	i	64.5%*	i
Cc1nn(Cc2ccccc2)c(Cl)c1/C=C/C(=O)OC(C(=O)NC(N)=O)C(C)C (stereo not drawn)	0.74	i	x	x
COc1ccccc1NC(=S)NCCSc1ccc(Cl)cc1	x	i	x	x
CC1=C(C(=O)OC2CCCCCCC2)C(c2cccc(O)c2)NC(=O)N1 (stereo not drawn)	20.3*	i	i	i	CHO-K1 Tl ctr=-0.3;KCNQ1 sel pot=-6.8;KCNQ2 pot conf=81.6*;Kir2-1 sel=-19.1;KCNQ2 W236L pot=29.3%*
C[C@@]12C(=O)N(CC3CC3)CC(=O)N1[C@H](/C=C/c1ccccc1)[C@@H]1C(=O)N(c3ccccc3)C(=O)[C@@H]12	0.33	i	x	x
Cc1cc(Cl)c(S(=O)(=O)N2CCSCC2)cc1OCC(=O)NC1CCCCC1	32.3*	i	i	126.0%*	CHO-K1 Tl ctr=6.8*;KCNQ1 sel pot=-17.3;KCNQ2 pot conf=121.7*;Kir2-1 sel=-26.3;KCNQ2 W236L pot=i
Cn1c(=O)c2c(ncn2CC(O)CNc2ccc(F)cc2)n(C)c1=O (stereo not drawn)	0.13	i	x	x
Cc1cc(SCC(=O)NCC(c2cccs2)N2CCOCC2)c(C)cc1Br (stereo not drawn)	5.39*	i	i	i	CHO-K1 Tl ctr=38.0*;KCNQ1 sel pot=-10.6;KCNQ2 pot conf=-5.4;Kir2-1 sel=-48.0;KCNQ2 W236L pot=i
COc1ccc(CCNC(=O)CCS(=O)(=O)c2ccc3c(c2)NC(=O)C(C)S3)cc1OC (stereo not drawn)	0.27	i	x	x
O=C(NC(=S)NNC(=O)c1cccs1)c1ccccc1	x	i	x	x
COc1ccc(CCNC(=O)CSc2nn(-c3ccccc3)c(=S)s2)cc1	1.06	i	x	x
O=C1ON=C(c2ccc(Cl)cc2)/C1=C/c1ccc(O)cc1	-7.36	-7.36*	58.0%*	i
CCCCCCCCCn1c2c(c(=N)c3c1CCC3)CCC2	-6.08	-6.08*	10.0%*	i
Cc1onc(-c2ccccc2)c1C(O)c1ccc(F)cc1 (stereo not drawn)	1.22	i	x	x
CCN(CC)CCNC(=O)CCN1N=C(c2ccccc2)CCC1=O	x	i	x	x
COc1ccc(OCc2cc(C(=O)NCc3nc(C)cs3)no2)c(Cl)c1	1.5	i	x	x
Cc1cccc(OCC(O)CN2CCc3ccccc3C2)c1 (stereo not drawn)	1.3	i	42.0%*	i
CC(C)(C)NCC(O)Cn1cc(C=O)c2ccccc21 (stereo not drawn)	1.67	i	x	x
CC[C@@H](C)[C@H](CN[C@H](CNC)C(C)C)NC[C@@H](C)c1ccc(CC(C)C)cc1	x	i	26.5%*	i
Fc1ccccc1-c1nc2nc3ccccc3nc2n1CC1CCCO1 (stereo not drawn)	0.07	i	x	x
CSc1ccccc1NC(=O)CSc1n[nH]c(N)n1	x	i	x	x
COc1ccccc1NC(=O)Cc1ccc(-c2ccccc2)cc1	x	i	x	x
Cc1onc(-c2ccccc2Cl)c1C(=O)OCC(=O)Nc1ccc2c(c1)OCO2	8.03*	i	i	i	CHO-K1 Tl ctr=3.4*;KCNQ1 sel pot=0.5*;KCNQ2 pot conf=-14.1;Kir2-1 sel=-37.2;KCNQ2 W236L pot=i
SMILES	KCNQ2 pot	KCNQ2 inh	Kir21 confirm	HEK293 Tl flux	others
COc1cc(OC)c(NS(=O)(=O)c2cc(Br)cnc2N)cc1Cl	0.48	i	72.0%*	72.5%*
CCN(C(=O)COC(=O)c1cc(S(=O)(=O)N(C)C)ccc1Cl)C1CCS(=O)(=O)C1 (stereo not drawn)	0.68	i	x	x
CNC(=O)N(O)C1N(/N=C/c2ccc(SC)cc2)C(=S)SC1(C)C (stereo not drawn)	x	i	x	x
O=C(Nc1sc2c(c1C(=O)O)CCCCC2)c1ccccc1	1.28	i	x	x
O=C(c1cc([N+](=O)[O-])ccc1Cl)N1CCN(c2ccc(F)cc2)CC1	0.24	i	x	x
CCOc1ccc(OCCC(=O)OCC(=O)NCc2ccc(Cl)cc2)cc1	0.07	i	x	x
COCCCn1c(=S)[nH]c2sc3c(c2c1=O)CCCS3	7.23*	i	i	285.0%*	CHO-K1 Tl ctr=-31.2;KCNQ1 sel pot=46.8*;KCNQ2 pot conf=23.9*;Kir2-1 sel=-27.9;KCNQ2 W236L pot=i
Cc1cccc(NC(=O)C2CC2c2ccccc2)c1C (stereo not drawn)	18.2*	i	i	i	CHO-K1 Tl ctr=-6.0;KCNQ1 sel pot=-11.4;KCNQ2 pot conf=46.6*;Kir2-1 sel=-22.9;KCNQ2 W236L pot=i
N#CC(c1ccc(F)cc1)c1ccc(C(=O)c2ccc(F)cc2)cc1 (stereo not drawn)	x	i	x	x
c1ccc(-c2nc3ccccc3[nH]2)cc1	1.26	i	x	x
COCCSc1ccccc1C(=O)Nc1nnc(COC)s1	x	i	x	x
CCN1CCN(C(=O)c2cn(CCOC)c(=O)c3c2c2ccccc2n3C)CC1	0.06	i	x	x
O=C(c1cc(-c2ccccc2)nc2ccccc12)N1CCCC1	0.04	i	x	x
OC(COc1ccc(Cl)cc1Cl)CN1CCc2ccccc2C1 (stereo not drawn)	x	i	39.5%*	i
O=C(N1CCOCC1)N(CCN1CCOCC1)Cc1cccc2ccccc12	x	i	x	x
COc1cccc(/C=N/NC(=O)c2c(-c3ccccc3)noc2C)c1O	x	i	x	x
c1cn(-c2ccc(-c3ccnc4ncnn34)cc2)cn1	x	i	x	x
Cc1cc(C)n(/N=C/c2cc(Cl)cc(Cl)c2O)c(=O)c1	9.78*	i	i	i	CHO-K1 Tl ctr=-13.9;KCNQ1 sel pot=39.2*;KCNQ2 pot conf=-13.0;Kir2-1 sel=-41.5
O=C1CC(c2ccccc2)CC(O)=C1C=NCc1ccccc1Cl (stereo not drawn)	x	i	x	x
CCCc1cc(-c2[nH]ncc2-c2ccc(C(=O)OCC)o2)c(O)cc1O	1.2	i	x	x
COc1ccc(-c2c[n+](CC(=O)OC3CC(C)CCC3C(C)C)c3n2CCC3)cc1 (stereo not drawn)	0.47	i	x	x
COc1cc(CNCc2ccccn2)ccc1OCc1c(Cl)cccc1Cl	0.47	i	40.5%*	i
CC(NCCC(c1ccccc1)c1ccccc1)c1ccccc1 (stereo not drawn)	0.97	i	43.5%*	i
